Assay results as given in PubChem BioAssay AID1508600 (Functional Genomics Laboratory (NCATS/FGL), 2020).
Hit rate of the full screen: of about 53,000 sequences, about 3,700 (7%) were called active. Only a selection was taken, and actives are over-represented in it overall. Values without a mark were called inactive.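 Rule for the calls: active = gene knockdowns whose robust z-score for IL-1 alpha signal is at least 2 or at most -2, so actives lie on both sides; inactive = the rest.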

Experiment: Components of the Cytosolic LPS Sensing Pathway: Gene Identification via Genome-wide siRNA Screen;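 note: robust z of the log signal after scaling to non-targeting control siRNA wells of the plate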
Settings: RAW264.7 macrophages, IL-1a HTRF, actives lie on both sides, screened at 100 nM (by protocol), cells primed 5 h with Pam3CSK4 first
In short: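 Three distinct siRNAs per gene were tested singly at 100 nM in RAW264.7 macrophages. Following Pam3CSK4 priming and 24 hour LipidA transfection, IL-1a secretion was read by HTRF.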

| Sequence | z-score |
| --- | --- |
| GCAGGUCACUUUCUAGAGATT against Srsf3 | -2.25 (active) |
| GGUGUGUUUGCUAUUUCCATT against Olfr259 | 0.4 |
| GCAACGGAGGGUCAUUUCATT against Wipf2 | 2.54 (active) |
| CGACAAGAAAACAUACUAGTT against Gins4 | 2.28 (active) |
| GCUAAGAAACUGGUCUCAUTT against Reg4 | -0.151 |
| UGUGACUAUUGUUACUGUGTT against Olfr1512 | -1.06 |
| GGAGGGAAGCGAGAGUUUUTT against Emilin2 | 2.25 (active) |
| GGGCGACUUUAGCUUUUAUTT against Pced1b | 2.51 (active) |
| GCUUCCAAGAUGGAACUACTT against Psmb10 | 0.657 |
| CGAUUACUGAACACUAUAUTT against Metap1 | 1.94 |
| CCAACUUCAAAACUAUCGUTT against Trp53bp1 | 2.19 (active) |
| CGCAAACAAACCUUAACAGTT against Maneal | 2.21 (active) |
| GCAGGUAAGUUAAAUGAUGTT against Ccdc148 | 0.961 |
| GUGGAAAAUUGAAGGGACGTT against Ndufb3 | 3.69 (active) |
| UGGCAAGAUUGAAACCAUATT against Hnrnpa3 | -1.61 |
| GGACAAGUACGGAAAGCCCTT against Hdgfl2 | 0.196 |
| GGUCUACCAUUUCACCUUGTT against Cops4 | 1.19 |
| GGUCACCACACGAUCUACATT against Slc4a4 | 3.14 (active) |
| GGCUGUUGAACUUAAUCCCTT against Tomm70a | -2.25 (active) |
| CCCAGAAGGACGGCACUAGTT against H2-DMb2 | 0.265 |
| GCUUUAUUCACUCACUUUCTT against Chsy3 | 0.814 |
| GGAACAGUUACUUGAGAGUTT against Zfp786 | 0.759 |

| Sequence | z-score |
| --- | --- |
| GGAAGCUGUCCAAAAUGAGTT against Hnf4a | 2.55 (active) |
| GCAAACUAUAGGUGCGUUGTT against Dscc1 | 0.885 |
| GGAUAUCACCUUCGAGAUATT against Ankrd7 | -0.0496 |
| CCCACCACAAGCUAAUACATT against Ubac1 | -0.0826 |
| GGAAAGAAGGUGAACAACATT against Phax | 1.96 |
| GGUCCUACCUUGAAGCUCCTT against Ado | 0.816 |
| GGUAAACCUGCCAAUUUUGTT against Ovch2 | 1.54 |
| GGUGCAUGUCUUCAUCCACTT against Rnase12 | 3.04 (active) |
| GGAAUCCUUGGACCUGAGGTT against Tnni3 | -2.11 (active) |
| GGCAGAUCUUCUUUGGAAATT against Ugt2b38 | 0.757 |
| UCCACUUCACUAAUCCUGUTT against Vmn2r43 | -2.52 (active) |
| GGAACAAUGGGUUCAUUUUTT against Ifi203 | 0.136 |
| CCCUGCUGUCGUUUUGACUTT against Senp3 | -0.122 |
| GGAGGUUGCUACAUGGUUATT against Amz1 | -0.644 |
| GGUCACGUCAGCAAAGCAATT against B930095G15Rik | -2.73 (active) |
| GGUACUGGAAAUCUGUAUGTT against Nlgn1 | -0.332 |
| GGGUUGAUAGAAGUUUUUATT against Cpeb1 | 0.612 |
| GGCCAGACACAGGUAGACATT against B9d2 | -1.85 |
| GGACCUACAUAACAAGCUUTT against Thnsl2 | 1.83 |
| GGCCUCAAUGCAGUAUCAATT against Shisal2b | 0.773 |
| GCACAGUAGUUCUUGCAUCTT against Olfr891 | 0.13 |
| GCCUUAGGUUGAUAGGAGGTT against Tas2r110 | -0.191 |

| Sequence | z-score |
| --- | --- |
| GGUAGAUGAACUUUAAAGATT against Syt13 | -0.846 |
| GGUUCCUCUUGUGAGUGCCTT against Gpr137b | -0.974 |
| GGCAUUACAUUUCAAUGAATT against Serpinb12 | -0.71 |
| GAUAUAAAGCCUUCAACACTT against Olfr912 | -1.48 |
| GGCAUCAAUAGGAAGAUGCTT against Rgs19 | 0.182 |
| GGAAUUUUGGUAGGUUUUATT against Tlcd4 | 1.36 |
| GGCUUUCCUUACCAUAUAUTT against Trim7 | -0.675 |
| GGACAACAAAGGGAGAUUCTT against Kctd12b | 1.43 |
| GGGACAAGAUCUGAACUUCTT against Rgl3 | -0.36 |
| CCUUGUACCCAGUAAAGUCTT against Mab21l4 | 0.586 |
| GCAACUAUACUGGACAAUUTT against Olfr328 | -1.19 |
| GGCCUACCUGGUUGAGAAATT against Spam1 | 1.44 |
| GGAGAAUGACUAGGUAAUCTT against A130010J15Rik | 1.27 |
| GGAGCUGUAUGACCAUGCCTT against Rab25 | -2.03 (active) |
| GUGAUGUCACUAAUGCCAATT against Cd99 | 0.628 |
| GGCAGAAUCAGUUGAAAUUTT against Terf2ip | 0.917 |
| CCAAGAGAUUGCUAAUUGCTT against Runx1t1 | -0.695 |
| GCUAGAUUUCUACUGUGUCTT against Mindy1 | 0.527 |
| GGGUCAAUCAUGAAUGUUUTT against Pak4 | -1.02 |
| GGUUUCCUGAAGUUUUCAATT against Gnaz | 3.08 (active) |
| GCUUCAGCUCUGAUUAACGTT against Alox8 | -0.233 |
| GGAGGUAGGAGCCAUAAGATT against Pter | -0.58 |

| Sequence | z-score |
| --- | --- |
| GGCAAAAUAAAGCUUAAGGTT against Robo3 | -0.517 |
| GGUGGUGAUAAGCUUCCUCTT against Olfr1417 | -1.87 |
| GCAGCAUCGCUAUGUCCUGTT against Ccl26 | 0.182 |
| GCAUUUGGAAUUUACCAUGTT against Wdr47 | 1.13 |
| GGUAGAGCGCAAGAAGGCATT against Nol12 | 1.23 |
| CACGCAGAUGAUUAAGUUGTT against Olfr1000 | 1.25 |
| GGAAGUGGAAAAAGUUUAGTT against Brip1 | 0.442 |
| GGACAUAAAACUUUUCAGUTT against Foxf2 | 1.02 |
| UGCAAUCCGGAUCAAACGUTT against Cebpb | -2.03 (active) |
| CCAAGGUAUGAAGAUAUUUTT against Rfpl4 | 0.575 |
| GCCAUAUAAGAUUCUUGUGTT against Pi4kb | -0.63 |
| GGAGAAUGAAGAGUUAGACTT against Nfu1 | 0.608 |
| GGCAAACAUGAAUCUUACCTT against Cyth4 | -0.375 |
| GCUAGAGUAUGAGAACUUCTT against Cdc14b | 0.233 |
| GCCUAAGAGUUUCAAUAAGTT against Tgtp1 | -1.21 |
| GGCAAUGUGCCCAAUAUCATT against Rfc2 | -1.61 |
| GCCACCCACCUAAAAUCAATT against Rcsd1 | -0.216 |
| GGAUGAACAACUCUAGGCCTT against Mafk | -0.736 |
| GGCAAACAUGAAGAGAAGCTT against Hspb8 | 0.0665 |
| CGUGGUCUUCACGAUUGGATT against Pde4c | 3.71 (active) |
| GGCUUUGAACACCAGUGAATT against Rpp21 | -0.453 |
| GGGAUUCACUCUUCUUUAGTT against Sebox | 1.97 |

| Sequence | z-score |
| --- | --- |
| GGAGGAAAGUUGUAUUUGATT against Nudt7 | 0.148 |
| GCCUCGAUCUGAUCUAGAGTT against Dbx2 | 0.291 |
| CCUGUACAGUUGGAAACAUTT against Snrpd1 | -2.02 (active) |
| GGCUGGUUUACAACAGAACTT against Pla2g15 | -0.647 |
| GGACUCUGAAGAGGAAAAGTT against Pds5b | -0.266 |
| GGUAAUCGUGUAUUCAUAUTT against Dph5 | -0.327 |
| GGAGACCAAAAUUUCUUGGTT against Sox9 | 0.0192 |
| CCCAACAAUGCUGCACAUGTT against H1f8 | 0.157 |
| GGACUAUUUGGAAACCUCCTT against Olfr1366 | -0.304 |
| GCACGUCCUCGAUCUCUGUTT against Extl3 | -0.705 |
| GCUGUGAUCUCAGUAUUCATT against Strbp | 0.443 |
| GGAUUUAUUUGCCAACACUTT against Actbl2 | -2.28 (active) |
| GACAAGAACCCGGAUAAUATT against Dnajb2 | -0.229 |
| GGCAUUCCUCUUGAAUAUUTT against Dck | -0.805 |
| GGCUUAAGUAUUUUUCUGATT against Aktip | -0.269 |
| GCAUCUACCAUGGAAAUAUTT against Clcn7 | 0.053 |
| GGAAAAACUGGUCUAUCAATT against Polr3f | 1.47 |
| UAACUGGGCUCACGUUGACTT against Pou2f1 | 0.47 |
| UUUCAAUCUGUAGCUUUCCTT against Krt86 | 0.071 |
